According to PubChem BioAssay (NCI):
This is part of a sample that, as a whole, favours compounds with a hit. Of some 79,000 tested, about 15% had one in any assay. Active and inactive are the calls of the source. Rule as the data show it: active = growth inhibition above about 70%; inactive = the rest.

How the values were obtained:
[1] = NCI Yeast Anticancer Drug Screen. Data for the wt2 strain (AID 169);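 also: 0% = growth of vehicle-treated yeast cultures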; conditions: S. cerevisiae wt2 strain growth inhibition, hits give high values
Summary of the method: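 Genetically defined yeast strains from a DNA-repair/cell-cycle panel were used. Compound-exposed yeast growth was measured, and the inhibition was calculated relative to vehicle treatment.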

[2] = NCI Yeast Anticancer Drug Screen. Data for the mlh1 strain (AID 171);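 also: 0% = growth of vehicle-treated control cultures of the same strain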; conditions: S. cerevisiae mlh1 strain growth inhibition, hits give high values
Summary of the method: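 Here the genetically defined yeast mutant is grown with each compound, and the extent to which its growth falls below that of vehicle-exposed cells is reported.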

[3] = NCI Yeast Anticancer Drug Screen. Data for the sgs1 strain (AID 173);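 also: 0% = growth of vehicle-only control cultures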; conditions: S. cerevisiae sgs1 mutant, hits give high values
Summary of the method: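 Relative growth inhibition, referenced to vehicle, was determined in a yeast strain with a defined alteration affecting DNA damage repair or cell cycle control after compound exposure.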

[4] = NCI Yeast Anticancer Drug Screen. Data for the mlh1 rad18 strain (AID 175); conditions: S. cerevisiae mlh1 rad18 strain growth inhibition, hits give high values
Summary of the method: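 In this whole-cell yeast screen, a strain with altered DNA damage repair is challenged with compound, and its growth is measured against matched vehicle-treated controls.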

[5] = NCI Yeast Anticancer Drug Screen. Data for the rad18 strain (AID 177); conditions: S. cerevisiae rad18 mutant growth inhibition, hits give high values
Summary of the method: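 Screen uses a yeast strain with a defined lesion in DNA damage repair; compound effect is read as loss of growth compared to untreated vehicle cultures.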

[6] = NCI Yeast Anticancer Drug Screen. Data for the rad52 strain (AID 147);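 also: 0% = growth of vehicle-treated control cultures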; conditions: S. cerevisiae rad52 mutant growth inhibition, hits give high values
Summary of the method: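 Measured: yeast growth inhibition. System: strain with a defined DNA damage repair alteration. Reference: vehicle-treated control cultures.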

[7] = NCI Yeast Anticancer Drug Screen. Data for the wt1 strain (AID 149);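 also: 0% = growth of vehicle-treated wt1 cultures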; conditions: S. cerevisiae wt1 strain (SPY 50644) growth inhibition, hits give high values
Summary of the method: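 Measured: growth of wt1 yeast under compound versus vehicle treatment, reported as inhibition.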

[8] = NCI Yeast Anticancer Drug Screen. Data for the rad50EPP+ strain (AID 151);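 also: 0% = growth of vehicle-treated control cultures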; conditions: S. cerevisiae rad50 mutant strain, hits give high values
Summary of the method: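 One strain with a rad50 alteration (rad50EPP+) was compound-treated, its growth then compared to that of vehicle controls.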

[9] = NCI Yeast Anticancer Drug Screen. Data for the mgt1 strain (AID 153); conditions: S. cerevisiae mgt1 mutant growth inhibition, hits give high values
Summary of the method: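 After exposure of the mgt1 yeast mutant to compound, growth was measured and reported as inhibition compared with vehicle controls.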

[10] = NCI Yeast Anticancer Drug Screen. Data for the rad50 strain (AID 155);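 also: 0% = growth of vehicle-only cultures of the same strain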; conditions: S. cerevisiae rad50 strain growth inhibition, hits give high values
Summary of the method: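 Growth of the mutant yeast was measured after compound exposure and referenced to vehicle-treated cultures.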

[11] = NCI Yeast Anticancer Drug Screen. Data for the mec2-1 strain (AID 157); conditions: S. cerevisiae mec2-1 strain, hits give high values
Summary of the method: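 Test agents were screened against the mec2-1 yeast strain, with defined DNA repair or cell cycle alteration. Growth was scored as inhibition against vehicle-only controls.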

[12] = NCI Yeast Anticancer Drug Screen. Data for the rad14 strain (AID 159);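 also: 0% = growth of vehicle-treated control cultures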; conditions: S. cerevisiae rad14 strain growth inhibition, hits give high values
Summary of the method: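 Here, inhibition of yeast growth was measured after compound exposure, using a strain with a genetic defect in DNA damage repair and vehicle-treated cultures as the reference.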

[13] = NCI Yeast Anticancer Drug Screen. Data for the sgs1 mgt1 strain (AID 161);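 also: 0% = growth of cultures given vehicle only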; conditions: S. cerevisiae sgs1 mgt1 strain, hits give high values
Summary of the method: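 Inhibition of yeast growth, normalised to vehicle-treated controls, is reported for a strain bearing genetic alterations in DNA damage repair.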

[14] = NCI Yeast Anticancer Drug Screen. Data for the CLN2oe strain (AID 163);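 also: 0% = growth of vehicle-only control cultures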; conditions: S. cerevisiae CLN2oe strain, hits give high values
Summary of the method: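 Here, growth inhibition in a cell-cycle-altered yeast strain after compound exposure was quantified against vehicle control growth.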

[15] = NCI Yeast Anticancer Drug Screen. Data for the cln2 rad14 strain (AID 165);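 also: 0% = growth equal to vehicle treated cultures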; conditions: S. cerevisiae cln2 rad14 strain, hits give high values
Summary of the method: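 Growth of compound-exposed yeast (cln2 rad14 genotype) measured and expressed as inhibition relative to vehicle.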

[16] = NCI Yeast Anticancer Drug Screen. Data for the bub3 strain (AID 167); conditions: S. cerevisiae bub3 mutant strain, hits give high values
Summary of the method: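 Whole-cell yeast assay. The mutant strain was incubated with compounds, and growth inhibition was determined by comparison with vehicle-treated cells.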

[17] = at 5.0 µM (retest, dose inferred, filed as 0.5)
[18] = at 50.0 µM (retest, dose inferred, filed as 5.0)

Measured: growth inhibition

OB(O)c1ccccc1C#Cc1ccccc1
inactive: [1]; at 1.2 µM -2% | [1]; at 3.7 µM -1% | [1]; at 11.0 µM 7% | [1]; at 33.0 µM 23% | [1]; at 100.0 µM 24% | [2]; at 1.2 µM -2% | [2]; at 3.7 µM 6% | [2]; at 11.0 µM 4% | [2]; at 33.0 µM 14% | [2]; at 100.0 µM 14% | [3]; at 1.2 µM -1% | [3]; at 3.7 µM -1% | [3]; at 11.0 µM 8% | [3]; at 33.0 µM 19% | [3]; at 100.0 µM 31% | [4]; [17] 13% | [4]; [18] 68% | [5]; at 1.2 µM 1% | [5]; at 3.7 µM 2% | [5]; at 11.0 µM 13% | [5]; at 33.0 µM 41% | [5]; at 100.0 µM 54%
active: [4]; at 50.0 µM 75.8%

COc1ccc(C(=O)/C=C\c2ccc(Cl)c(Cl)c2)cc1
inactive: [6]; at 1.2 µM 16% | [6]; at 3.7 µM 15% | [6]; at 11.0 µM 19% | [6]; at 33.0 µM 34% | [6]; at 100.0 µM 56% | [7]; at 1.2 µM 26% | [7]; at 3.7 µM 26% | [7]; at 11.0 µM 29% | [7]; at 33.0 µM 43% | [8]; at 1.2 µM 12% | [8]; at 3.7 µM 10% | [8]; at 11.0 µM 16% | [8]; at 33.0 µM 31% | [8]; at 100.0 µM 24% | [9]; at 1.2 µM 7% | [9]; at 3.7 µM -38% | [9]; at 11.0 µM -4% | [9]; at 33.0 µM 25% | [10]; at 1.2 µM 4% | [10]; at 3.7 µM 7% | [10]; [17] 53% | [10]; at 11.0 µM 6% | [10]; at 33.0 µM 34% | [10]; [18] 68% | [10]; at 50.0 µM 69.5% | [11]; at 1.2 µM -7% | [11]; at 3.7 µM 0% | [11]; [17] 47% | [11]; at 11.0 µM 7% | [11]; at 33.0 µM 23% | [11]; [18] 58% | [11]; at 50.0 µM 59.6% | [11]; at 100.0 µM 68% | [12]; at 1.2 µM -19% | [12]; at 3.7 µM -20% | [12]; at 11.0 µM -30% | [12]; at 33.0 µM -17% | [12]; at 100.0 µM 42% | [13]; [17] -18% | [14]; at 1.2 µM 12% | [14]; at 3.7 µM 10% | [14]; at 11.0 µM 8% | [14]; at 33.0 µM 22% | [14]; at 100.0 µM 69% | [15]; [17] 18% | [15]; at 50.0 µM 57.6% | [16]; at 1.2 µM 0% | [16]; at 3.7 µM 2% | [16]; [17] 12% | [16]; at 11.0 µM -3% | [16]; at 33.0 µM 29% | [16]; at 100.0 µM 67% | [1]; at 1.2 µM 15% | [1]; at 3.7 µM 0% | [1]; at 11.0 µM 12% | [1]; at 33.0 µM 37% | [2]; at 1.2 µM 11% | [2]; at 3.7 µM 12% | [2]; at 11.0 µM -11% | [2]; at 33.0 µM 15% | [2]; at 100.0 µM 64% | [3]; at 1.2 µM 10% | [3]; at 3.7 µM 5% | [3]; at 11.0 µM 11% | [3]; at 33.0 µM 44% | [3]; at 100.0 µM 67% | [4]; [17] 39% | [4]; at 50.0 µM 63.5% | [5]; at 1.2 µM -17% | [5]; at 3.7 µM -35% | [5]; at 11.0 µM -44% | [5]; at 33.0 µM -6% | [5]; at 100.0 µM 52%
active: [7]; at 100.0 µM 81% | [9]; at 100.0 µM 70% | [10]; at 100.0 µM 71% | [13]; [18] 80% | [13]; at 50.0 µM 70.8% | [15]; [18] 77% | [16]; [18] 80% | [16]; at 50.0 µM 74.6% | [1]; at 100.0 µM 76% | [4]; [18] 72%

Cc1c2c(nc3ccccc13)C(=O)c1cccnc1C2=O
active: [6]; at 33.0 µM 75% | [6]; at 100.0 µM 94% | [7]; at 100.0 µM 81% | [8]; at 100.0 µM 92% | [9]; at 100.0 µM 78% | [10]; at 33.0 µM 78% | [10]; [18] 90% | [10]; at 50.0 µM 77.8% | [10]; at 100.0 µM 94% | [11]; [18] 90% | [11]; at 100.0 µM 83% | [12]; at 100.0 µM 81% | [13]; [18] 78% | [13]; at 50.0 µM 79.2% | [14]; at 100.0 µM 78% | [15]; [18] 72% | [16]; [18] 83% | [16]; at 50.0 µM 75.7% | [16]; at 100.0 µM 83% | [1]; at 100.0 µM 73% | [2]; at 100.0 µM 84% | [3]; at 100.0 µM 81% | [4]; [18] 90% | [4]; at 50.0 µM 84% | [5]; at 100.0 µM 90%
inactive: [6]; at 1.2 µM -10% | [6]; at 3.7 µM 0% | [6]; at 11.0 µM 9% | [7]; at 1.2 µM 2% | [7]; at 3.7 µM 9% | [7]; at 11.0 µM 6% | [7]; at 33.0 µM 17% | [8]; at 1.2 µM -6% | [8]; at 3.7 µM -11% | [8]; at 11.0 µM -2% | [8]; at 33.0 µM 45% | [9]; at 1.2 µM 1% | [9]; at 3.7 µM -1% | [9]; at 11.0 µM -10% | [9]; at 33.0 µM 13% | [10]; at 1.2 µM 9% | [10]; at 3.7 µM 15% | [10]; [17] 57% | [10]; at 11.0 µM 21% | [11]; at 1.2 µM -18% | [11]; at 3.7 µM -10% | [11]; [17] -4% | [11]; at 11.0 µM -13% | [11]; at 33.0 µM 7% | [11]; at 50.0 µM 66.8% | [12]; at 1.2 µM 3% | [12]; at 3.7 µM 3% | [12]; at 11.0 µM 4% | [12]; at 33.0 µM 23% | [13]; [17] 1% | [14]; at 1.2 µM -8% | [14]; at 3.7 µM 1% | [14]; at 11.0 µM 3% | [14]; at 33.0 µM 11% | [15]; [17] -1% | [15]; at 50.0 µM 64% | [16]; at 1.2 µM 5% | [16]; at 3.7 µM 7% | [16]; [17] 12% | [16]; at 11.0 µM -13% | [16]; at 33.0 µM 4% | [1]; at 1.2 µM 3% | [1]; at 3.7 µM -3% | [1]; at 11.0 µM 17% | [1]; at 33.0 µM 20% | [2]; at 1.2 µM 22% | [2]; at 3.7 µM 15% | [2]; at 11.0 µM 20% | [2]; at 33.0 µM 17% | [3]; at 1.2 µM -9% | [3]; at 3.7 µM -11% | [3]; at 11.0 µM -9% | [3]; at 33.0 µM 11% | [4]; [17] 19% | [5]; at 1.2 µM -11% | [5]; at 3.7 µM -5% | [5]; at 11.0 µM 0% | [5]; at 33.0 µM 23%
